Screen size: about 220,000 compounds; about 1,600 (0.73%) were called active.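 How the source made its calls: active means mean inhibition across duplicate retests at 20 µM reaching about 50% (limit read from the data); inactive means the rest, inconclusive results apart.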 What follows is part of a selection rich in actives, with near analogues and random picks from the rest.

In the assay the target is Runt-related transcription factor 1 (Homo sapiens) + Core-binding factor subunit beta (Homo sapiens) (UniProt Q01196+Q13951). Description: inhibitors of RUNX1 Runt–CBFb-SMMHC binding, primary screen, biochemical, FRET, Cerulean-Runt, Venus-CBFb-SMMHC, uHTS (AID 1434).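 Further: 0% = DMSO wells and 100% = wells with excess untagged CBFb-SMMHC; inhibitors lower the FRET ratio by blocking Runt binding to CBFb-SMMHC.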 To be noted: Cerulean-Runt/Venus-CBFb-SMMHC FRET ratio 530/480, 1 h, at 20 µM, stronger effect = higher value.
Sequence of Runt-related transcription factor 1 (Homo sapiens) + Core-binding factor subunit beta (Homo sapiens) (Q01196 whole entry, looked up): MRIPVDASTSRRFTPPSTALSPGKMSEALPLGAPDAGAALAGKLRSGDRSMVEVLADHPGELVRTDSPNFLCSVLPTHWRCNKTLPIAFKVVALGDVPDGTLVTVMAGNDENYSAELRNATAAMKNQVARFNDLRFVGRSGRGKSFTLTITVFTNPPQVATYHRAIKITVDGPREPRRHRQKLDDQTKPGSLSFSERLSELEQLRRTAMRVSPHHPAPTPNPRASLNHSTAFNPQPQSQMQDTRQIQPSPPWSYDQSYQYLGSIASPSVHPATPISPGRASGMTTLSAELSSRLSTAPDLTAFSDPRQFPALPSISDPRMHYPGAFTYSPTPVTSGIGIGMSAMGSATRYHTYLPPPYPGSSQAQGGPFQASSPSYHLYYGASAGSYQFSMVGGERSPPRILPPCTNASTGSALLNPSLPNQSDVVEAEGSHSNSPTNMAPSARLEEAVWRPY
Sequence of Runt-related transcription factor 1 (Homo sapiens) + Core-binding factor subunit beta (Homo sapiens) (Q13951 whole entry, looked up): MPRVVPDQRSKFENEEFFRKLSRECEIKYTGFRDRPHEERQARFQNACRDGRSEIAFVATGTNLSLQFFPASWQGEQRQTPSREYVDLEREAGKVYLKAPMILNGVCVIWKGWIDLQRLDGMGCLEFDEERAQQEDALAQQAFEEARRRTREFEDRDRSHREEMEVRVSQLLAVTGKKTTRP

Take `Cc1cc(C)n(C(=O)CCNC(=O)c2ccccc2Cl)n1`: the inhibition (as a rule, the drop in the measured response relative to a control, in per cent) was 8.8% (inactive).

For the molecule `CCN(CC)C(=O)c1sc2nc(-c3ccccc3)ccc2c1N`, the inhibition is 15.5% (inactive).

Regarding `CSCCC(Nc1ccc(S(=O)(=O)N2CCOCC2)cc1[N+](=O)[O-])C(=O)OCC(=O)N(C(C)C)C(C)C` (configuration not stated), the inhibition is -4.8% (inactive).

Turning to `COCc1cc(=O)oc2cc(NS(=O)(=O)c3ccc(C)cc3)ccc12`, the inhibition is 80.2% (active). Moreover, the inhibition (retest duplicate average) stood at 71.8%.

For the molecule `Cc1cc(C)nc(SC2CCCCC2NS(=O)(=O)c2ccc(Cl)cc2)n1` (configuration not stated), the inhibition is 2% (inactive).

`Cc1cc2c(cc1C)[n+](C)cn2CC(O)COCC1CC=CCC1` (configuration not stated): the inhibition was 7.6% (inactive).

With `COc1ccc(Cl)cc1S(=O)(=O)N1CCC(O)(c2ccc(Cl)cc2)CC1`, the inhibition was -1.4% (inactive).

As to `COc1ccc2c(c1)CCc1cn3ncc(C#N)c3nc1-2`, the inhibition was 89.1% (active). In addition, under “retest duplicate average”, the inhibition was 74.1%.

With `CCS(=O)(=O)c1ccc(O)c(NC(=O)COc2ccc(Cl)cc2)c1`, the inhibition is 0.3% (inactive).

On to `CCc1cccc2c(=O)c(C(=O)NCCCOC)c[nH]c12`, for which the inhibition was 1% (inactive).

As to `COc1ccccc1-c1c(C#N)c(N)nc2c1CCC2`, the inhibition was 61.7% (active). For the setting “retest duplicate average”, the inhibition was determined as 60.2%.

As to `C/C(CC1CC(C)(C)OC1=O)=N/Nc1nc(-c2ccccc2)cs1` (configuration not stated), the inhibition was -0.6% (inactive).

With `O=[N+]([O-])c1ccc2c(c1)C(N1CCOCC1)/C(=C/C1(O)CCCCC1)O2` (configuration not stated), the inhibition was -4.2% (inactive).

As to `CCCN1CC=C2C(C#N)=C(N)C(C#N)(C#N)C(c3cc(OC)ccc3OC)C2C1` (configuration not stated), the inhibition is 88.4% (active). Besides, for the setting “retest duplicate average”, the inhibition was 77.5%.

For the molecule `COc1ccc(-c2cc(-c3ccc(N)cc3)nc(N)c2C#N)cc1OC`, the inhibition was 52.8% (inactive). For the setting “retest duplicate average”, the inhibition stood at 46.8%.

As for `COc1cccc2sc(NNC(=O)c3nc4ccccc4s3)nc12`, the inhibition was 3.6% (inactive).

As for `O=c1oc2c(CN3CCCCC3)c(O)ccc2c2c1CCCCC2`, the inhibition is 93.5% (active). The inhibition (retest duplicate average) stood at 148%.

`O=C1CC2(CC(c3ccc(Cl)cc3)=NO2)C(=O)N1c1ccccc1` (configuration not stated): the inhibition is 2.6% (inactive).

For `O=C(NCc1ccco1)c1cccn2c(=O)c3c4c(sc3nc12)CCCC4`, the inhibition is 0.4% (inactive).

In the case of `CSc1c(SCc2ccccc2)cnn(Cc2ccccc2)c1=O`, the inhibition is 59% (active). In addition, for the setting “retest duplicate average”, the inhibition came to 54.5%.

On to `CC(C)(C)OC(=O)c1c(N)n(CCCN2CCCC2=O)c2nc3ccccc3nc12`, for which the inhibition was 124% (active). Besides, the inhibition (retest duplicate average) stood at 142%.

With `O=C(Oc1cccnc1)c1cc2ccccc2oc1=O`, the inhibition is -10.2% (inactive).

For `Cc1cccn2c(=O)c3cc(C(=O)N4COCC4(C)C)n(C)c3nc12`, the inhibition was 1.5% (inactive).

In the case of `Cn1ncc(Br)c1C(=O)NCc1cccs1`, the inhibition was -0.4% (inactive).

`CC(C)CCNC(=O)C1CCC(CNc2c(N3CCC(C)CC3)c(=O)c2=O)CC1` (configuration not stated): the inhibition is -1.8% (inactive).

Regarding `C=CCN(CC=C)C(=O)COC(=O)c1n[nH]c2ccccc12`, the inhibition was -3% (inactive).

As for `CCCCNC(=O)CCNC(=O)c1ccc(C(C)(C)C)cc1`, the inhibition is -0.2% (inactive).

Regarding `CCOC(=O)C(=CNNc1ccsc1C(=O)OC)C(=O)OCC`, the inhibition is -1.9% (inactive).

In the case of `O=C(Oc1c(-c2ccco2)oc2ccccc2c1=O)c1cccnc1`, the inhibition is 92.5% (active). Besides, the inhibition (retest duplicate average) is 70.6%.

As to `COc1ccc(CCN(C)CCN2C(=O)c3ccccc3C2=O)cc1OC`, the inhibition was 6.2% (inactive).

`CC(C)Oc1c(Br)cc(Br)cc1/C=N/NC(N)=S`: the inhibition was -0.8% (inactive).

As to `C/C(N)=C(/C#N)C(=O)COC(=O)C1CCN(C(=O)c2ccc(Cl)cc2)CC1`, the inhibition is 0.8% (inactive).

For the molecule `N#CC1=C(N)Oc2c(sc3ccccc23)C1c1ccco1` (configuration not stated), the inhibition is 9.4% (inactive).

Turning to `COc1ccc(C2CC(c3cccs3)=NN2c2ccccc2)cc1` (configuration not stated), the inhibition is 91% (active). Also, the inhibition (retest duplicate average) stood at 53.7%.

Turning to `c1csc(-c2cn3c(n2)SCC3)c1`, the inhibition was -6.8% (inactive).

`C=CCCN(Cc1ccccc1)S(=O)(=O)c1ccccc1Br`: the inhibition is -2.3% (inactive).

`Cc1ccc(C)c(Cn2nnc3c(=O)[nH]c(C(=O)Nc4ccc(F)cc4)nc32)c1`: the inhibition is 1.2% (inactive).

As to `CN1C(=O)/C(=C/C=C2\SCCN2C)OC1=S`, the inhibition is 84.2% (active). Also, for the setting “retest duplicate average”, the inhibition was 79.9%.

In the case of `NC(=O)c1c(NC(=O)CSc2nc(N)cc(=O)[nH]2)sc2c1CCCC2`, the inhibition is -8.6% (inactive).

`CCCc1cc(=S)n2c([nH]c3ccccc32)c1C#N`: the inhibition was 81.2% (active). Moreover, the inhibition (retest duplicate average) came out at 153%.

For `CN1CCNC(=O)C1CC(=O)NCCC1=CCCCC1` (configuration not stated), the inhibition was -1.1% (inactive).

Turning to `Cc1ccnc(-n2sc3ccccc3c2=O)n1`, the inhibition is 54.6% (active). Moreover, the inhibition (retest duplicate average) is 58.2%.

As to `CCOc1ccc(C(=O)NCCCN2CCCC2=O)cc1`, the inhibition is -3.7% (inactive).

Turning to `CCOC(=O)Cc1csc(NC(=O)COc2ccc3c(C)cc(=O)oc3c2)n1`, the inhibition is -11.5% (inactive).

For `O=c1c2c(nc3cc(-c4cccc(Cl)c4)[nH]n13)CCCC2`, the inhibition was -1.8% (inactive).

As to `CCc1ccc(CNC(=O)C2CC(=O)N(CCc3ccc(C)cc3)C2)cc1` (configuration not stated), the inhibition is -1.7% (inactive).

With `COCCn1c(=O)[nH]c2cc(C(=O)NCc3cccnc3)ccc2c1=O`, the inhibition is -3.4% (inactive).

In the case of `CCOC(=O)NNc1cc(C(F)(F)F)ccn1`, the inhibition was -0.5% (inactive).

As for `N#CC1=C(N)Oc2cc(O)ccc2C1C1CCCCC1` (configuration not stated), the inhibition is 120% (active). The inhibition (retest duplicate average) turned out to be 132%.

For `CC(=O)N1CCN(S(=O)(=O)c2cccc(C(=O)NC3CCC(C)CC3)c2)CC1` (configuration not stated), the inhibition was 4.4% (inactive).

`NS(=O)(=O)c1ccc(NC2=CC(c3ccc(F)cc3)N(c3ccc(S(N)(=O)=O)cc3)C2=O)cc1` (configuration not stated): the inhibition is -4.3% (inactive).

As for `CCC1=C(C(=O)OC)C(c2cc(OC)ccc2OC)C(C#N)=C(N)O1` (configuration not stated), the inhibition is -8.1% (inactive).

For `CC(=O)Nc1cccc([N+](=O)[O-])c1`, the inhibition was 0.2% (inactive).

Regarding `CC(C)N1C(=S)SC(C)(C)C1n1oc(=O)n(-c2ccc(Cl)c(Cl)c2)c1=O` (configuration not stated), the inhibition is 4.2% (inactive).

`COC(=O)Cc1c(C)c2ccc(OCC(=O)NCc3ccc4c(c3)OCO4)cc2oc1=O`: the inhibition was -5.4% (inactive).

With `O=C(O)CC/C(=N\NC(=O)c1ccc(F)cc1)c1ccc(Br)cc1`, the inhibition is -4.7% (inactive).

Consider `C=CCNC(=O)COC(=O)c1ccccc1C(=O)N(C)C1CCCCC1`, for which the inhibition was -5.7% (inactive).

Turning to `CN(C)NC(=O)c1csnc1-c1c(Cl)cccc1Cl`, the inhibition was 6% (inactive).

For `COc1ccc(-n2cnc3cc(C(=O)NC4CCCC4)ccc32)cc1`, the inhibition is 0.8% (inactive).

For the molecule `Cc1ccc(S(=O)(=O)Nc2ccc3ncccc3c2)cc1`, the inhibition was -1.3% (inactive).

Consider `CCOC(=O)CCc1c(C)c(C#N)c2[nH]c3ccccc3n2c1=O`, for which the inhibition is -6.1% (inactive).

Take `CCC(C)NC(=O)c1c(N)n(/N=C/c2cccs2)c2nc3ccccc3nc12` (configuration not stated): the inhibition is -0.5% (inactive).

Take `O=C(CSc1nc(O)c(Cc2ccccc2)c(=O)[nH]1)Nc1nc2c(s1)CCCC2`: the inhibition was 2.5% (inactive).

(Values after PubChem BioAssay AID1434 (Sanford-Burnham Center for Chemical Genomics, 2008).)
